Values joined by “and” are separate entries in the source; they are usually repeats but may differ in a detail not shown here. Equal entries are not always repeated. Compounds without any hit were thinned out: in the full panel of roughly 83,000, 20% have a hit.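 Each cell line was grown in a 96-well plate and treated with one concentration of compound for 48 hours. Values below 10 were considered active.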 Active and inactive are the calls of the source.
What was measured:
Assay in all cases: NCI-60 one-dose screen, 48 h (100 = growth as untreated, 0 = no growth, -100 = all killed)
Details in all cases: 10 µM unless noted
[1] = tested on: NCI-H23 lung
[2] = tested on: NCI-H226 lung
[3] = tested on: NCI-H322M lung
[4] = tested on: HOP-62 NSCLC
[5] = tested on: NCI-H460 lung
[6] = tested on: HOP-92 NSCLC
[7] = tested on: NCI-H522 lung
[8] = tested on: A549/ATCC NSCLC
[9] = tested on: 786-0 renal
[10] = tested on: COLO 205 colon
[11] = tested on: DU-145 prostate
[12] = tested on: K-562 leukemia
[13] = tested on: MALME-3M melanoma
[14] = tested on: MDA-MB-231 breast
[15] = tested on: RXF 393 renal
[16] = tested on: SF-268 CNS
[17] = tested on: SF-295 CNS
[18] = tested on: SF-539 CNS
[19] = tested on: UACC-257 melanoma
[20] = tested on: M14 melanoma

Measured: growth

Cc1cc(=O)[nH]c(O)c1C#N
inactive: [1] 103% and 97.6% | [2] 103% and 101% | [3] 95.5% and 99% | [4] 96.6% and 101% | [5] 105% and 104% | [6] 106% and 52% | [7] 101% and 96.9% | [8] 102% and 95.3% | [9] 97.7% and 98.5% | [10] 111% and 104% | [11] 112% and 106% | [12] 106% and 112% | [13] 98% and 103% | [14] 107% and 109% | [15] 106% | [16] 109% and 101% | [17] 99.6% and 98.5% | [18] 97.8% and 105% | [19] 99.4% and 103% | [20] 99.4% and 101%

CC(=O)Nc1ccc2cc3ccc(NC(C)=O)cc3nc2c1
inactive: [1] 74.2% and 75% | [2] 71% and 69.8% | [3] 64.3% and 46.1% | [4] 70.9% and 67% | [5] 93.6% and 106% | [6] 60.6% | [7] 74.3% and 77.7% | [8] 107% and 115% | [9] 63.9% and 52.1% | [10] 93.7% and 91.4% | [11] 64.5% and 38.2% | [12] 66% and 98.4% | [13] 134% and 94.6% | [14] 65% and 75.7% | [15] 82.7% and 103% | [16] 64.2% and 57% | [17] 71.9% and 57.9% | [18] 96.4% and 87.4% | [19] 111% and 118% | [20] 88% and 87.8%

CCN(CC)CCCC(C)Nc1ccnc2cc(Oc3ccccc3)ccc12 (stereo not given)
inactive: [1] 90.1% and 78.7% | [2] 99.7% and 112% | [3] 84.7% and 105% | [4] 68.9% and 83.2% | [5] 69.7% and 96.5% | [7] 55.9% | [8] 58.7% and 86.6% | [9] 64.3% and 84.6% | [10] 47.6% and 60.2% | [11] 91.4% and 87.4% | [13] 78% and 89.4% | [14] 40.1% and 34.1% | [15] 17.8% and 70.7% | [16] 54.5% and 67.1% | [17] 81.5% and 74.9%
-6.39% (active) and 60.3% (inactive): [6]
active: [18] 1.83% and 4.93% | [19] -67.2% and -56.4% | [20] -43.4% and -81.6%
1.73% (active) and 41.2% (inactive): [12]

N#CC(C#N)=C/C=C/c1cccc([N+](=O)[O-])c1
active: [4] -4.35% and -23.7% | [5] -7.92% and -72.3% | [7] -55.5% and -70.5% | [10] 1.24% and -26.8% | [11] -26.8% and -24.1% | [12] 7.22% and 3.61% | [13] 7.87% | [14] 9.84% and 8.38% | [15] -68.9% and -73.5% | [16] 6.01% and -8.99% | [18] 8.63% and 4.54% | [19] -32% and -64.4% | [20] -37.1% and -74.9%
26.2% (inactive) and -22.1% (active): [9]
21.8% (inactive) and -24.7% (active): [2]
inactive: [3] 59.9% and 26.4% | [6] 23.3% | [8] 34.1% and 10.2%
19.4% (inactive) and -19.3% (active): [1]
37.1% (inactive) and -41.1% (active): [17]

Cc1cc(O)c(C(C)C)cc1N
inactive: [1] 97.5% and 92.7% | [2] 108% and 93.1% | [3] 122% and 102% | [4] 90% and 109% | [5] 121% and 103% | [6] 100% | [7] 82.5% and 86.9% | [8] 109% and 110% | [9] 97.2% and 105% | [10] 130% and 126% | [11] 115% and 116% | [12] 113% and 101% | [13] 113% and 112% | [14] 103% and 92.3% | [15] 119% and 115% | [16] 102% and 120% | [17] 104% and 99% | [18] 101% and 95.6% | [19] 107% and 111% | [20] 108% and 112%

CNC(=O)c1cc(Oc2ccc(NC(=O)Nc3ccc(Cl)c(C(F)(F)F)c3)cc2)ccn1
-2.52% (active) and 18.3% (inactive): [3]
25.7% (inactive) and 7.26% (active): [16]
10.7% (inactive) and 6.13% (active): [17]
5.13% (active) and 22.5% (inactive): [4]
-33.4% (active) and 10.8% (inactive): [18]
1.27% (active) and 29.2% (inactive): [12]
-40.2% (active) and 53% (inactive): [13]
active: [1] -10.2% and -19.9% | [2] -17.8% and -23.1% | [5] 6.19% and 2.65% | [6] -22.9% and -30.7% | [7] -18.5% and -38.9% | [8] 3.89% and -36.4% | [10] -46% and -24.7% | [14] -34% and -34.5% | [15] -35.8% and -56.3% | [19] -26.1% | [20] -4.68% and 5.32%
inactive: [9] 16.2% and 15.5% | [11] 20.7% and 13.7%

Clc1ccc(NC(Nc2ccc(Cl)cc2)C(Cl)(Cl)Cl)cc1
inactive: [1] 78.1% and 96.5% | [2] 107% and 96.8% | [3] 81.4% and 104% | [4] 61.3% and 86.3% | [5] 93.9% and 105% | [6] 105% | [7] 71.2% and 72.1% | [8] 80.9% and 92.3% | [9] 68.5% and 93.6% | [10] 129% and 101% | [11] 112% and 100% | [12] 17.7% and 43.8% | [13] 101% and 114% | [14] 87.3% and 116% | [15] 111% and 113% | [16] 87.7% and 90.5% | [17] 90.3% and 97% | [18] 110% and 100% | [19] 90.1% and 99.6% | [20] 71.1% and 82.3%

NS(=O)(=O)c1cc2c(cc1Cl)NC(C(Cl)Cl)NS2(=O)=O (stereo not given)
inactive: [1] 120% and 106% | [2] 108% and 99.3% | [3] 98.8% and 101% | [4] 104% and 122% | [5] 110% and 114% | [6] 96.3% | [7] 96.7% and 104% | [8] 80.9% and 106% | [9] 87.6% and 104% | [10] 109% and 113% | [11] 108% and 112% | [12] 97% and 93.9% | [13] 107% | [14] 105% and 108% | [15] 112% and 128% | [16] 107% and 104% | [17] 118% and 111% | [18] 104% | [19] 84.4% and 95% | [20] 97.5% and 107%

From PubChem BioAssay (NCI)
